The target in experiment [1] is Lysosomal acid glucosylceramidase (Homo sapiens) (UniProt P04062). Briefly: Glucocerebrosidase-p2 (AID 348; in the data active means potency below about 10 µM; further: potency means the concentration at half of the fitted maximal effect). Conditions: purified GBA, blue fluorogenic substrate, 40 min. The method, boiled down:
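Normal human glucocerebrosidase (0.2 nM) with blue fluorogenic substrate (80 uM final) in citrate/phosphate pH 5.9 with 10mM sodium taurocholate, 0.01% tween-20; 40 min RT, NaOH/glycine stop; fluorescence Ex 365/Em 440; AC50 from a titration from 0.6 nM upwards.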

Experiment [2] in a line: AP1 Signaling Pathway (AID 357).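 Further: ME-180 reporter cells stimulated with EGF at its EC50 level; on the % scale 0 is the no-effect control and ±100 the full control effect.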 Conditions: ME-180 AP-1-bla reporter, EGF-induced, beta-lactamase ratio, 5 h; at 7.69 µM (top of the series) unless noted. The essentials: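 Titration-series screen for positive or negative modulators of EC50 EGF-induced signaling in ME-180 cells carrying an AP-1-driven beta-lactamase reporter. After 5 hours at 37 degrees Celsius, CCF4 460nm/530nm emission ratio gave %Activity; AC50 values derived.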

The target in experiment [3] is Cytochrome P450 1A2 (Homo sapiens) (UniProt P05177). Briefly: p450-cyp1a2 (AID 410; calls by dose curve; further: potency means the concentration at half of the fitted maximal effect;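 on activity change, negative = inhibition: -100% = full effect of reference inhibitor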). Conditions: recombinant CYP1A2, luciferin-ME demethylation, luminescence; series mostly up to 11.4 µM. The essentials:
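Luminescent demethylation readout: Luciferin-ME (100uM, equal to Km) turned over by 20nM CYP1A2 for 60 min at room temperature after NADPH regeneration addition, following 10 min compound preincubation. Normalization used 57 uM furafylline as full inhibition.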

A short description of experiment [4]: NFAT Signaling Pathway (AID 444).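 Further: carbachol stimulus at about its EC50 of 1 µM final; on the % scale 0 is the no-effect control and ±100 the full control effect.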 Conditions: Jurkat NFAT-bla M1, carbachol, beta-lactamase ratio, 5 h; at 7.69 µM (top of the series) unless noted. The essentials: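 Read-out: CCF4 FRET ratio (460 nm/530 nm) after 1 h RT dye loading, used for %activity and AC50 from titration series. Cells: Jurkat NFAT-β-lactamase/M1 line, treated with compound plus 1 uM carbachol for 5 h, 37 °C.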

The nature of experiment [5]: Stat Signaling Pathway (AID 446).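 Further: ME-180 cervical cancer cells given 40 pM IL-6 alongside compound; SIE-controlled beta-lactamase reporter measured as 460/530 nm FRET emission ratio; on the % scale 0 is the no-effect control and ±100 the full control effect.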 As to conditions: ME-180 (cervical carcinoma) SIE beta-lactamase reporter, IL-6 stimulated, 5 h; at 7.69 µM (top of the series) unless noted. The essentials: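 Overnight-plated ME-180 cells bearing a STAT Inducible Element beta-lactamase reporter; 5 h co-exposure to compound and 40 pM IL-6; values normalized to 300 pM IL-6 and 125 nM JAK inhibitor controls.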

For experiment [6], the target named is Glucocorticoid receptor (Homo sapiens) (UniProt P04150). Briefly: GR-GFP Redistribution (AID 450;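 active means compounds whose dose series gives a full or clear partial fitted curve of increased nuclear translocation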; further: potency means the concentration at half of the fitted maximal effect). As to conditions: U2OS GR-GFP nuclear translocation, laser cytometry, 2 h.
Experiment [7] has the same target. Briefly: GR-EFC Redistribution (AID 451; calls by dose curve; further: potency means the concentration at half of the fitted maximal effect). As to conditions: CHO-K1 GR-EFC translocation, beta-gal luminescence, 2 h. The essentials:
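Translocation of GR-ED fusion to nuclear EA restores b-gal, read by luminescence after 1 h room-temperature detection. Engineered CHO-K1 biosensor cells, 1,000/well, exposed 2 h at 37 C to titrations up to 46 uM final.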

Experiment [8] has as its target Mitogen-activated protein kinase 10 (Mus musculus) (UniProt Q61831). Briefly: JNK3 AlphaScreen Assay (AID 530).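 Further: kinase came from lysate of stimulated human HepG2 cells; signal reports phosphorylation of biotinylated GST-cJun 1-79 at Ser73 with 10 µM ATP; on the % scale 0 is the no-effect control and ±100 the full control effect.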 As to conditions: JNK3 lysate, c-Jun phosphorylation; series mostly up to 11.4 µM. The method, boiled down: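 qHTS titrations with 15 min compound pre-incubation before adding ATP (10 uM final). Read-out: AlphaScreen of Ser73-phosphorylated biotin-GST-cJun using HepG2 lysate JNK3 activated by IL-1β and TNFα.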

The target of experiment [9] is 3',5'-cyclic-AMP phosphodiesterase 4B (Homo sapiens) (UniProt Q07343). Briefly: qHTS Assay for Inhibitors of PDE-IV (AID 607; active means well fitted activation curve with a large enough effect in the main read-out, with a control signal flat, not every such curve was filed as active; further: % of control where 0% means no effect). Conditions: HEK293 ACTOne CNG channel cells, membrane potential fluorescence; series mostly up to 22.9 µM. The essentials:
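Live HEK293 cells with a modified cyclic nucleotide-gated (CNG) channel report intracellular cAMP via membrane-potential dye fluorescence (ex 535/em 590 nm). Endogenous PDE-IV was targeted. Compounds were tested at up to 22.9 uM final; RO 20-1724 100 uM served as control.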

Experiment [10] concerns the target Cytochrome P450 2C9 (Homo sapiens) (UniProt P11712). Briefly: qHTS Assay for Inhibitors and Substrates of Cytochrome P450 2C9 (AID 883; active means well fitted curve in the direction sought with a large enough effect; an effect the other way counts as inactive or inconclusive; further: nearly all actives have a fitted effect of over 60% in size; further: potency means the concentration at half of the fitted maximal effect). As to conditions: recombinant CYP2C9, luciferin-H luminescence, 60 min; series mostly up to 11.4 µM. The method, boiled down:
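Inhibition of CYP2C9 is scored as loss of luminescence, with 57uM sulphaphenazole defining 100% inhibition. Substrate Luciferin-H is used at 100uM, equal to its KM; enzyme at 10nM in 25mM KPO4, 60 min at 37C with NADPH regeneration.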

The target of experiment [11] is Cytochrome P450 3A4 (Homo sapiens) (UniProt P08684). Briefly: qHTS Assay for Inhibitors and Substrates of Cytochrome P450 3A4 (AID 884; active means well fitted curve in the direction sought with a large enough effect; an effect the other way counts as inactive or inconclusive; further: potency means the concentration at half of the fitted maximal effect; nearly all actives have a fitted effect of over 50% in size). As to conditions: recombinant CYP3A4, Luciferin-PPXE luminescence; series mostly up to 57.1 µM. The method, boiled down:
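Luminescent readout of luciferin produced by CYP3A4 (20 nM) dealkylation of Luciferin-PPXE, 25 uM (its KM). NADPH-driven reaction ran 60 min at RT after 10 min compound preincubation; data scaled to 57 uM ketoconazole as 100% inhibition.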

For experiment [12] the target is unchanged. Briefly: qHTS Assay for Activators of Cytochrome P450 3A4 (AID 885; active means well fitted curve in the direction sought with a large enough effect; an effect the other way counts as inactive or inconclusive; further: nearly all actives have a fitted effect of over 65% in size). Conditions: recombinant CYP3A4, Luciferin-PPXE luminescence, 60 min; series mostly up to 11.4 µM. The method, boiled down:
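Using 20nM recombinant human CYP3A4 in potassium phosphate (200mM), substrate Luciferin-PPXE at 25uM, luminescent luciferin detection followed a 60-min RT NADPH reaction; data scaled to 57 uM ketoconazole.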

The target of experiment [13] is Cytochrome P450 2C19 (Homo sapiens) (UniProt P33261). Briefly: qHTS Assay for Inhibitors and Substrates of Cytochrome P450 2C19 (AID 899; active means well fitted curve in the direction sought with a large enough effect; an effect the other way counts as inactive or inconclusive; further: potency means the concentration at half of the fitted maximal effect; nearly all actives have a fitted effect of over 60% in size). Conditions: recombinant CYP2C19, luciferin-H EGE luminescence; series mostly up to 11.4 µM. The method, boiled down: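 5nM enzyme + 10uM Luciferin-H EGE (=KM), 50mM KPO4; cpd pin-transferred, 10 min 37C; NADPH regen, 60 min 37C; stopped w/ luciferin detection reagent, 20 min; luminescence. Normalized to 57uM ketoconazole (AC100).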

Experiment [14] has as its target Cytochrome P450 2D6 (Homo sapiens) (UniProt P10635). Briefly: qHTS Assay for Inhibitors and Substrates of Cytochrome P450 2D6 (AID 891; active means well fitted curve in the direction sought with a large enough effect; an effect the other way counts as inactive or inconclusive;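 further: luciferin methyl ether substrate demethylated by CYP2D6 with NADPH regeneration; on the % scale 0 is the no-effect control and ±100 the full control effect; nearly all actives have a fitted effect of over 60% in size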). Conditions: recombinant CYP2D6, luciferin-ME EGE luminescence; series mostly up to 11.4 µM. The method, boiled down: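 Luminescent read-out of luciferin formed by 5 nM human CYP2D6 demethylating 30 uM Luciferin-ME EGE (Km level) over 60 min at room temperature after NADPH regeneration addition. Data normalized to full inhibition by 1.43 uM quinidine.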

Each structure is given as a SMILES string. Values without a mark were called inactive. Records with an inconclusive call do not appear. Activity calls are given as the source filed them. Unless noted, the call rests on the fitted dose curve; in most records, active means well fitted curve in either direction with a large enough effect (not every such curve was filed as active); inconclusive means small, poorly fitted or top-dose-only effect, or another doubt; inactive means flat fitted curve, though single readings scatter. Some results are limits rather than exact numbers.

Chain of Glucocorticoid receptor (Homo sapiens) (P04150 whole entry, looked up): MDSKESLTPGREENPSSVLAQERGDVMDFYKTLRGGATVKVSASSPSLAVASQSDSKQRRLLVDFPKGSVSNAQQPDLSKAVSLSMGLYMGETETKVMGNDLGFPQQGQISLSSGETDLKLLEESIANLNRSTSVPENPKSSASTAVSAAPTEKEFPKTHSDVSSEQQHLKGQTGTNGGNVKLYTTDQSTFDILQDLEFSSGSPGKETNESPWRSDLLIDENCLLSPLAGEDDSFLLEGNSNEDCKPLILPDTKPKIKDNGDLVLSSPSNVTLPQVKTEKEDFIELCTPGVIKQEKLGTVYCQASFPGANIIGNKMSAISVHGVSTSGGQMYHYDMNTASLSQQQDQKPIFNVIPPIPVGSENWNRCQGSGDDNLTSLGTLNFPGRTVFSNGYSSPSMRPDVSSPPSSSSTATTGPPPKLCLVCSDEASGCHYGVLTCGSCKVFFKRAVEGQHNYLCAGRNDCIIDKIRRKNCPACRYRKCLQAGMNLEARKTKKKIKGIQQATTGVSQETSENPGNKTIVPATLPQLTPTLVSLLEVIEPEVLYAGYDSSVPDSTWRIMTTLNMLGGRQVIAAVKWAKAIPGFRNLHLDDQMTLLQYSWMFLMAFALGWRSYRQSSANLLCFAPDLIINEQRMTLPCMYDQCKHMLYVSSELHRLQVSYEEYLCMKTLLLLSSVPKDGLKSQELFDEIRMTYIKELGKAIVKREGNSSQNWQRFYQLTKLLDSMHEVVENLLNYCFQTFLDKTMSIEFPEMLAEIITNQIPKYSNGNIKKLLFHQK
Chain of Cytochrome P450 2C9 (Homo sapiens) (P11712 whole entry, looked up): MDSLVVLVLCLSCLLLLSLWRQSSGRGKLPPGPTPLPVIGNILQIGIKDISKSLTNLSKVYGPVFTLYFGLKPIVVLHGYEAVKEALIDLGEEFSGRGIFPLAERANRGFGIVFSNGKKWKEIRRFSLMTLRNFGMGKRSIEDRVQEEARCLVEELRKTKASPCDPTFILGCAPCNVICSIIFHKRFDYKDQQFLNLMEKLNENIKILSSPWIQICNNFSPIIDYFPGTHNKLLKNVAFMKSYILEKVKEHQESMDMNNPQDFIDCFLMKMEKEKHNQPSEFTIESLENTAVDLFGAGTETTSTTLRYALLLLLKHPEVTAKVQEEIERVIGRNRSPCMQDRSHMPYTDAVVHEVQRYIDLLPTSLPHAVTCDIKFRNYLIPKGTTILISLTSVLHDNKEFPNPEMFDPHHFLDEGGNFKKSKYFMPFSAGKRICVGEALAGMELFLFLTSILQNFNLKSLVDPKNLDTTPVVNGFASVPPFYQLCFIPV
Chain of Lysosomal acid glucosylceramidase (Homo sapiens) (P04062 whole entry, looked up): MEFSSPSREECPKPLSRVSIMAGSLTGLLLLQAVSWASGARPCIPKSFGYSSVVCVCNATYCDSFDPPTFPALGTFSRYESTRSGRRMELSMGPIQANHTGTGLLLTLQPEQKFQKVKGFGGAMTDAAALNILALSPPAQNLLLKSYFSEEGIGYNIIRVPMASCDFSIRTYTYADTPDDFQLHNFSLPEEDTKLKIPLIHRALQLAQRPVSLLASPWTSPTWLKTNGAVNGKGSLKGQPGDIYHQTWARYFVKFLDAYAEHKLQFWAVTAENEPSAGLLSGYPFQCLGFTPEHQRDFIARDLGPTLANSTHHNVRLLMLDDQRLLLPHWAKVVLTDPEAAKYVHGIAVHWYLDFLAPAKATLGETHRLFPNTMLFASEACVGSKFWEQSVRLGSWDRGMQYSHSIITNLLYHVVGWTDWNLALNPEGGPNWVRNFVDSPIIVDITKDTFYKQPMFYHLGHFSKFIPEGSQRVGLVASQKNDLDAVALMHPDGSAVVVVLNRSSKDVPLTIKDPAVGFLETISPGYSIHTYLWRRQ
Chain of Cytochrome P450 3A4 (Homo sapiens) (P08684 whole entry, looked up): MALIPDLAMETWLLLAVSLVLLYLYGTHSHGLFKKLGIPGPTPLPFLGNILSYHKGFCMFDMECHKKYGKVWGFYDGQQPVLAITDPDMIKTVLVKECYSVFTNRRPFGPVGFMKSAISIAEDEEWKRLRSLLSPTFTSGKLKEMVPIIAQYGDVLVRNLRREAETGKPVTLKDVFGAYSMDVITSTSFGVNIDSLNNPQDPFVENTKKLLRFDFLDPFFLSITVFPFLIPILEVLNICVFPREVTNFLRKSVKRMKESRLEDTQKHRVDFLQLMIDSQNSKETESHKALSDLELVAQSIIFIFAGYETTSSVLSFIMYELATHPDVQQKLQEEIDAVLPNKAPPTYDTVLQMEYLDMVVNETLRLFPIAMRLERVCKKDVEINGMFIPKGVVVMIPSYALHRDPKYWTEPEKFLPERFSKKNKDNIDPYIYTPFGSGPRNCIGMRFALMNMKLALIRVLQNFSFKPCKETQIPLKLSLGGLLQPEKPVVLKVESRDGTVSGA
Chain of 3',5'-cyclic-AMP phosphodiesterase 4B (Homo sapiens) (Q07343 whole entry, looked up): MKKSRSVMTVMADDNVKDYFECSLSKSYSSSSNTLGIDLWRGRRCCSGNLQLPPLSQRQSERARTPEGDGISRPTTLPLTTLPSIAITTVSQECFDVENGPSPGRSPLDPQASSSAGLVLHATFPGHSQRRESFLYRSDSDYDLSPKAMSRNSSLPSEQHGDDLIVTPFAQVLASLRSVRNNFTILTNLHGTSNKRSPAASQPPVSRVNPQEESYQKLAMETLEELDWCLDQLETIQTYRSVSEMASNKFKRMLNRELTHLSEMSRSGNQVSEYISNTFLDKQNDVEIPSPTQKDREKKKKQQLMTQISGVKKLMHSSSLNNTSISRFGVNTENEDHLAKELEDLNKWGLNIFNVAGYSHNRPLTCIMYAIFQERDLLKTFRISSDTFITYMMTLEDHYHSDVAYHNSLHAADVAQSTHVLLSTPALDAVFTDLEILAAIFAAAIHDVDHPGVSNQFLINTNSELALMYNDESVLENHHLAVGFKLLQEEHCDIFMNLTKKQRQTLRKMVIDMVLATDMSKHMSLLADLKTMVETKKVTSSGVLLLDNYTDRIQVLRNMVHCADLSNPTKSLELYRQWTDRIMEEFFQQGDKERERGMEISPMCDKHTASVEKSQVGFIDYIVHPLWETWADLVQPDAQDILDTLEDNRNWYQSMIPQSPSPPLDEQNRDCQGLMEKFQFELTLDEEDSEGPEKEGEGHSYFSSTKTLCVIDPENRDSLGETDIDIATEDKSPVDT
Chain of Cytochrome P450 1A2 (Homo sapiens) (P05177 whole entry, looked up): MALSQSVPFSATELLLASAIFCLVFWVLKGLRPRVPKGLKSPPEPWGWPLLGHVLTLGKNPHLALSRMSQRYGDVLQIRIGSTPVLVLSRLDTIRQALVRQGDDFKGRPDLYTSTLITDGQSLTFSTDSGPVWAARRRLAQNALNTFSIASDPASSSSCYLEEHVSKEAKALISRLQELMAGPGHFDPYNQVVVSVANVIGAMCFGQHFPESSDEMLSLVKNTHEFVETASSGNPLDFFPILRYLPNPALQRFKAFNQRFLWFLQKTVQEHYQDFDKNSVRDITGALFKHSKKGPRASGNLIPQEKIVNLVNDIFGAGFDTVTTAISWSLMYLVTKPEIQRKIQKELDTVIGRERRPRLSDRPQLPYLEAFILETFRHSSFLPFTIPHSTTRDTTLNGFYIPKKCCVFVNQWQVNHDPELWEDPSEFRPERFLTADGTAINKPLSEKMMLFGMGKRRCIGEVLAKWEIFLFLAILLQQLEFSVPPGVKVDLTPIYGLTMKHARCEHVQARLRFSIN
Chain of Cytochrome P450 2C19 (Homo sapiens) (P33261 whole entry, looked up): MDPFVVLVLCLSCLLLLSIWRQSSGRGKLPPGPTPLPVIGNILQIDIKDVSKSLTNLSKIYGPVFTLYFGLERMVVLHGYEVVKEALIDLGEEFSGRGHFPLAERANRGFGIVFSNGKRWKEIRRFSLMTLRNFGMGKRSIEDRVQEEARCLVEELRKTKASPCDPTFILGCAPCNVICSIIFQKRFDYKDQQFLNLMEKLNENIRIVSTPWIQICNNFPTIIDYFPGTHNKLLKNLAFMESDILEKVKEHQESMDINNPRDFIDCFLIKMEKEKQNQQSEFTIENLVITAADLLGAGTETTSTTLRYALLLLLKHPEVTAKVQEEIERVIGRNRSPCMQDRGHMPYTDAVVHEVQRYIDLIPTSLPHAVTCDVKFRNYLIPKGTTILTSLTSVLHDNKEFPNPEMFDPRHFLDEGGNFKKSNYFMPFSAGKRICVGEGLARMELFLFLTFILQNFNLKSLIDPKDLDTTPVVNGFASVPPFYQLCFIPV
Chain of Cytochrome P450 2D6 (Homo sapiens) (P10635 whole entry, looked up): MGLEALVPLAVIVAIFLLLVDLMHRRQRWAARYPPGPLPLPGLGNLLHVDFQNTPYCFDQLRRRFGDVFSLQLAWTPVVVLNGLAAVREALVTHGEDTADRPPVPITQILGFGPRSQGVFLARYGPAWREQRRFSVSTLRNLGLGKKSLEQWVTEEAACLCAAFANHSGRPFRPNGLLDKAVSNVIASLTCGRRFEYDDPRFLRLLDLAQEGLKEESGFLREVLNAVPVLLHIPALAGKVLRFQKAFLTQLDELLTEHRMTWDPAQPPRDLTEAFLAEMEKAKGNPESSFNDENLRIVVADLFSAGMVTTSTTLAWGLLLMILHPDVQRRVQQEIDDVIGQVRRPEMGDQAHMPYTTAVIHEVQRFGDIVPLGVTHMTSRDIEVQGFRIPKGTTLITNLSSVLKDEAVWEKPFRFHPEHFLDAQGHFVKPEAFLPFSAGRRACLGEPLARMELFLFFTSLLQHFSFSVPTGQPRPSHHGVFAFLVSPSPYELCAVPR

As for `NC(N)=N/N=C\c1ccc(C2CCNCC2)cc1`, the Potency in experiment [1] is over 11.4 µM; in [6], over 46 µM; in experiment [7] it was over 9.22 µM. Besides, the values for the activity change, negative = inhibition in experiment [2], in experiment [3] and in experiment [4] were 7.39%, -12% [at 2.29 µM] and -11.8%, respectively. The activity, negative = inhibition in [5] is 0.317%. Also, the Potency result in experiment [8] and in [9] was “inactive” each time.
As for `C[C@@H](N=C(N)N)C(=O)O`, the Potency was over 11.4 µM in experiment [1], over 46 µM in experiment [6] and over 9.22 µM in experiment [7]. Besides, the activity change, negative = inhibition was -6.66% in experiment [2] and 16.8% in [4]. The Potency entry in experiment [3], in [8] and in experiment [9] was “inactive” throughout. Also, the activity, negative = inhibition in [5] is -6.68%.
As for `O=C(C[C@@H]1C=Cc2ccccc2N1C(=O)c1ccccc1)c1ccccc1`, the Potency in experiment [1] is over 11.4 µM; in experiment [6], over 46 µM; in [7] it was over 9.22 µM; in [10] it was 2.51 µM (active); in experiment [11], 3.98 µM (active); in experiment [13] it was 0.501 µM (active). Besides, the activity change, negative = inhibition in [2] is -6.74%; in experiment [3] it was -23.2% [at 2.29 µM]; in experiment [4] it was -22.9%. Also, the activity, negative = inhibition in [5] was -9.68%. Further, the Potency result in [8], in experiment [9] and in experiment [12] was “inactive” in each case.
For the compound `CCOc1ccccc1/C=C(\C#N)C(N)=O`, the Potency in experiment [1] was over 11.4 µM; in experiment [3] it was 2 µM (active); in experiment [6], over 46 µM; in [7], over 9.22 µM. The activity change, negative = inhibition was 3.2% in experiment [2] and -1.04% in [4]. The activity, negative = inhibition in experiment [5] was 4.29%. Moreover, the Potency entry in [8], in experiment [9] and in [10] was “inactive” throughout.
Regarding `O=C(O)/C(=C\c1ccc(O)cc1)c1cccc2ccccc12`, the Potency was over 11.4 µM in [1], over 46 µM in experiment [6] and over 9.22 µM in experiment [7]. Also, the activity change, negative = inhibition in experiment [2] is 1.02%; in experiment [4], 2.46%. In addition, the Potency entry in experiment [3], in [8] and in experiment [9] was “inactive” each time. In addition, the activity, negative = inhibition in experiment [5] is -8.2%.
Regarding `Cn1c(=O)c2[nH]c(SCc3ccccn3)nc2n(C)c1=S`, the Potency in experiment [1] was over 11.4 µM; in experiment [3], 0.0126 µM (active); in [6], over 46 µM; in experiment [7], over 9.22 µM; in experiment [10], 3.16 µM (active); in experiment [11] it was 3.98 µM (active). For the same compound, the results for the activity change, negative = inhibition in [2] and in experiment [4] were -5.29% and 13%, respectively. The activity, negative = inhibition in experiment [5] is -3.9%. Besides, the Potency result in experiment [8], in [9], in [12] and in experiment [14] was “inactive” each time.
Consider `Cn1c(N)c(N=Nc2ccc(S(N)(=O)=O)cc2)c(=O)n(C)c1=O`, for which the Potency in experiment [1] is over 11.4 µM; in [6], over 46 µM; in experiment [7], over 9.22 µM. The figures for the activity change, negative = inhibition in experiment [2], in experiment [3] and in experiment [4] were 12.7%, -12.8% [at 2.29 µM] and 16.4%, respectively. Moreover, the activity, negative = inhibition in [5] is 24.3%. In addition, the Potency entry in experiment [8] and in [9] was “inactive” throughout.
On to `C[C@@H](N)[C@@H](C)Cc1ccccc1`, for which the Potency is over 11.4 µM in [1], over 46 µM in experiment [6] and over 9.22 µM in experiment [7]. Further, the activity change, negative = inhibition is 10.1% in [2] and 6.03% in experiment [4]. Besides, the Potency entry in [3], in [8] and in experiment [9] was “inactive” in each case. Also, the activity, negative = inhibition in experiment [5] is 15.9%.
Take `O=C(Nc1cccc2ccccc12)c1ccccc1`: the Potency in [1] is over 11.4 µM; in experiment [3], 3.98 µM (active); in [6], over 46 µM; in experiment [7], over 9.22 µM; in experiment [11], 3.16 µM (active). For the same compound, the activity change, negative = inhibition in [2] is -4.06%; in experiment [4] it was -11.4%. Further, the activity, negative = inhibition in experiment [5] is 3.33%. In addition, the Potency result in [8], in experiment [9], in experiment [10] and in [12] was “inactive” each time.

(Values after PubChem BioAssay (NCATS).)
